Lassa entry inh = inhibitors of Lassa virus binding or cell entry. Lassa virus pseudotype entry inhibition, cell reporter. Potency, µM (doses to about 37.9 µM), for the others: at the highest dose activity change, negative = inhibition, usual class: inhibitors. 300,000 tested, 1.2% active. AID 540256; calls by dose curve; tested in HEK293 cells; also: potency is read from the fitted curve at half-maximal effect; % is scaled to controls: 0 for no effect and ±100 for the full control effect; nearly all actives have a fitted effect of over 50% in size
HCMV antiviral = blocks human cytomegalovirus replication. 410,000 tested, 4.5% active. HFF cells, HCMV-luciferase reporter, 72 h; stronger effect = lower value. activity change, negative = inhibition, % at 57.5 µM; in the data active = activity change below about -60%; inconclusive = no clear call, values can overlap the other calls; inactive = above about -39%; also: % is scaled to controls: 0 for no effect and ±100 for the full control effect
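Steps: HFFs plated, 16 h 37C; compounds added; HCMV-luciferase added to MOI 1 PFU/cell; 72 h 37C; OneGlo reagent, 5 min room temperature; luminescence read, normalized to controls.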
FMDV antiviral = antivirals against foot and mouth disease virus | FMDV antiviral cell-based qHTS | AID 1159524 | 410,000 tested, 1.2% active | Potency, µM (doses to about 57.9 µM), inactives show at the top dose activity change, negative = inhibition, usual class: inhibitors; calls by dose curve; tested in HEK293T cells; also: read-out not given here; potency is read from the fitted curve at half-maximal effect; % is scaled to controls: 0 for no effect and ±100 for the full control effect; nearly all actives have a fitted effect of over 45% in size
SARS PLpro yeast = blocks SARS-CoV papain-like protease in a yeast assay | S. cerevisiae expressing SARS-CoV PLpro, growth rescue | Potency, µM (titrated, usually from 32.9 µM), for the others: at the top dose activity, positive = growth rescue, hits mostly activators | 330,000 tested, 0.19% active; calls by dose curve; also: potency is read from the fitted curve at half-maximal effect; 0% is about no effect; nearly all actives have a fitted effect of over 55% in size
HCV inh = inhibitors of hepatitis C virus infection | Potency, µM (series often up to 41.8 µM), inactives show at the top dose activity change, negative = inhibition, hits mostly inhibitors | 340,000 tested, 3.4% active | Huh7.5.1 HCVcc-Cre infection, luciferase reporter, 44 h | AID 651820; active = well fitted inhibition curve with a large enough effect; inconclusive = small, poorly fitted or top-dose-only effect, or another doubt; inactive = no such curve, though single readings can be large or run the other way; also: potency is read from the fitted curve at half-maximal effect; % is scaled to controls: 0 for no effect and ±100 for the full control effect
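Compounds are dispensed onto cells plated 4 h earlier at 1,000 per well, with HCVcc-Cre virus (about 0.5 moi) added next. Following 44 h of culture, luminescent signal is measured for 15 sec after 15 min with substrate at room temperature.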
MARV entry inh = Marburg virus entry inhibition. 300,000 tested, 1.8% active. Potency, µM (highest dose often 37.8 µM), for inactives: at the highest dose activity change, negative = inhibition, usual class: inhibitors. AID 540276. Marburg virus pseudotyped entry inhibition, cell reporter; calls by dose curve; tested in HEK293 cells; also: potency is read from the fitted curve at half-maximal effect; % is scaled to controls: 0 for no effect and ±100 for the full control effect
The depositor's hits bear a star; ? = inconclusive; nt = no result shown; ! = not active in a repeat; [ ] = remark or other dose. An excerpt weighted towards active compounds, which were near 8% of everything screened.

SMILES	Lassa entry inh	HCMV antiviral	FMDV antiviral	SARS PLpro yeast	HCV inh	MARV entry inh
Nc1ncnc2c1ncn2[C@@H]1O[C@H](COP(=O)(O)CP(=O)(O)OP(=O)(O)O)[C@H](O)[C@H]1O	nt	nt	nt	nt	nt	4.7%
CCOc1ccccc1NC(=O)C(OC(=O)c1ccccc1NS(=O)(=O)c1cccs1)c1ccccc1 (centres undefined)	?	?	-0.9%	-8.9%	-21.6%	?
COc1ccccc1-c1cc(C(F)(F)F)n2ncc(C(=O)N3CCc4ccccc4C3)c2n1	-29.0%	-13.4	-29.0%	0.4%	11.2µM*	-29.3%
CCC1CC2C(=O)C(c3nc(C)cs3)=COC2CC1O (centres undefined)	nt	nt	nt	nt	nt	0.1%[46.1 µM]
Cc1ccc(C(=O)Nc2ccccc2)cc1S(=O)(=O)Nc1ccccc1	-4.4%[46.1 µM]	2.0	56.8%	nt	nt	?
COc1ccc(-c2cc(C)no2)cc1S(=O)(=O)NC(C)C	-5.0%[46.1 µM]	0.0	52.2%	nt	nt	nt
O=C(/C=C\Nc1ccc2c(c1)OCO2)c1cccs1	?	-11.8	10µM*	-3.0%	5.7%	?
Nc1ncnc2c1ncn2C1OC(COP(=O)(O)O)C(O)C1O (centres undefined)	nt	101.4	4.9%	-39.8%	6.6%	nt
COc1ccc([N+](=O)[O-])cc1NC(=O)c1ccc(C)o1	19.0%	-103.0*	-13.4%	7.9%	?	14.7%
COc1ccc(-c2cc(C(F)(F)F)n3nc(C(=O)Nc4cc(C(F)(F)F)ccc4Cl)cc3n2)cc1OC	-0.2%[46.1 µM]	28.0	-15.1%	nt	nt	7.5%[46.1 µM]
CC(=O)c1cccc(NC(=O)c2c(-c3ccccc3)c(-c3ccccc3)nn(C)c2=O)c1	?	-13.8	-24.9%	nt	nt	?
C[C@H](CO)N1C[C@H](C)[C@@H](CN(C)Cc2ccc(Oc3ccccc3)cc2)Oc2c(NC(=O)C3CC3)cccc2C1=O	nt	-31.5	-13.9%	5.9%	15.8µM*	nt
O=C(NCCN1CCOCC1)c1cc2ccccc2oc1=O	4.7%	-20.2	27.4%	1.3%	3.16µM*	?
Cc1ccc2c(c1)c1c(c(=O)n(-c3ccccc3)c(=O)n1CC(=O)NCCC1=CCCCC1)n2C	17.5%[46.1 µM]	16.1	0.6%	nt	nt	nt
CN(C)CCCN(C(=O)/C=C/c1cccs1)c1nc2ccc(F)cc2s1	-29.6%	?	-15.7%	-2.7%	-28.3%	8.91µM*
CN(C)c1ccc(/C=N/O)cc1	-5.9%	-28.3	27.1%	0.6%	8.8%	-5.1%[46.1 µM]
C=CCOC(=O)N[C@H](c1ccc2ccccc2c1)[C@H](C)C=CCC(=O)OC	?	nt	nt	nt	nt	-4.3%[14.2 µM]
CC1CN(CC(O)COC(c2ccc(Cl)cc2)c2ccc(Cl)cc2)CC(C)O1 (centres undefined)	-24.4%	53.0	?	-19.5%	10µM*	?
O=C1/C(=N\S(=O)(=O)c2cccs2)C([n+]2ccccc2)=C([O-])c2ccccc21	nt	-66.3*	25.1µM*	-1.4%	6.31µM*	nt
COc1ccccc1/C=N/Nc1cc(C)nc2ccc(C)cc12	21.2%[46.1 µM]	26.8	4.3%	-0.7%	?	-3.1%[46.1 µM]
COc1cc2cnc(-c3ccsc3)c(-c3ccc(F)cc3)c2cc1OC	nt	13.7	?	-5.6%	6.31µM*	nt
O=C(Cc1ccc(-n2c(=O)c3sccc3n(CC(=O)Nc3ccccc3F)c2=O)cc1)NCc1ccco1	nt	-60.1*	9.8%	0.7%	19.1%	nt
CN(C)c1ccc(C(=O)Nc2c(C(=O)NC(C)(C)C)oc3ccccc23)cc1	-19.1%[46.1 µM]	-9.1	-18.2%	nt	nt	nt
O=C(N/N=C/c1ccccc1)c1[nH]c2ccc(Br)cc2c1-c1ccccc1	?	-99.0*	10.1%	-19.2%	?	?
O=C(Nc1nnc(-c2ccccc2SCc2ccccc2F)s1)Nc1ccccc1F	1.0%	-60.5*	0.9%	-0.2%	25.3%	?
SMILES	Lassa entry inh	HCMV antiviral	FMDV antiviral	SARS PLpro yeast	HCV inh	MARV entry inh
Cc1ccc(NC(=O)c2ccc(NC(=O)N3CCSc4ncccc43)cc2)c(Cl)c1	-6.9%[46.1 µM]	?	?	nt	nt	nt
CCOC(=O)C(NC(=O)c1ccccc1)(Nc1cccc(C)n1)C(F)(F)F (centres undefined)	0.2%	?	25.1%	2.8%	-7.8%	-20.5%[46.1 µM]
Cc1cc2c(cc1C)C(c1cccc([N+](=O)[O-])c1)CC(=O)N2 (centres undefined)	?	4.5	-27.0%	-5.5%	?	4.47µM*
COc1ccc(O[C@H]2C=C[C@@H](c3ccccc3)O[C@H]2COC(=O)CCC(C)=NO[C@@H]2O[C@H](COC(C)=O)[C@@H](OC(C)=O)[C@H](OC(C)=O)[C@@H]2OC(C)=O)cc1	nt	nt	nt	nt	nt	-23.1%[14.2 µM]
O=C1C(=O)N(C2CCN(S(=O)(=O)c3ccccc3)CC2)CCN1Cc1ccccc1	16.6%[46.1 µM]	5.0	-15.1%	nt	nt	nt
COc1cccc(C(=O)N/N=C/c2ccc(Oc3ccc([N+](=O)[O-])cn3)c(OC)c2)c1	-22.3%	-36.3	-14.5%	7.0%	10µM*	?
Cc1cc(CNCc2cn(C)nc2-c2ccc(Oc3ccccc3)cc2)on1	?	-67.8*	?	-1.0%	?	-23.4%[46.1 µM]
COC(=O)c1ccc(C(=O)N(Cc2ccccc2)c2ccccc2)cc1	?	20.8	30.3%	?	?	-27.6%[46.1 µM]
O=C(c1ccco1)N1CCN(c2ncnc3c2[nH]c2ccccc23)CC1	nt	nt	nt	7.6%	nt	nt
COc1cc(/C=C(/C(=O)c2cccs2)c2nc3ccccc3[nH]2)ccc1O	?	-98.8*	25.1µM*	-1.7%	?	4.11µM*
NS(=O)(=O)c1nn2cc(-c3ccccc3)nc2s1	nt	nt	9.0%	nt	nt	nt
CC1CCN(S(=O)(=O)c2cc(C(=O)NC3(C)CCS(=O)(=O)C3)ccc2Br)CC1 (centres undefined)	nt	-61.4*	-22.8%	15.9%	-1.3%	nt
CC1CCN(CCC(=O)Nc2ccc3c(c2)CCC3)CC1	2.8%	-80.4*	nt	5.7%	?	-26.2%
COc1ccccc1NS(=O)(=O)c1ccc(C)c(NC(=O)NC2CCCCC2)c1	?	1.5	-20.9%	13.6%	?	?
CCCCN(CCCC)CCNC(=O)CSCc1ccc(C)cc1	-11.1%[46.1 µM]	?	?	-1.0%	-9.2%	7.08µM*

Compound activity deposited in PubChem by National Center for Advancing Translational Sciences (NCATS).
